High-throughput results (PubChem BioAssay)
Most compounds without a hit are left out; they make up all but 2.3% or so of the library.
Rtt109 Vps75: blocks Candida albicans Rtt109/Vps75 acetyltransferase activity | inhibition, % at 34.9 µM | purified Rtt109/Vps75, ThioGlo CoA-SH fluorescence, 4 h | hit rate 0.16% among 330,000 | Q5AAJ8;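 active means inhibition of at least 50% in every replicate; inconclusive means best replicate reaches 50% inhibition but some replicates fall short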
Target sequence (Q5AAJ8 whole entry, looked up): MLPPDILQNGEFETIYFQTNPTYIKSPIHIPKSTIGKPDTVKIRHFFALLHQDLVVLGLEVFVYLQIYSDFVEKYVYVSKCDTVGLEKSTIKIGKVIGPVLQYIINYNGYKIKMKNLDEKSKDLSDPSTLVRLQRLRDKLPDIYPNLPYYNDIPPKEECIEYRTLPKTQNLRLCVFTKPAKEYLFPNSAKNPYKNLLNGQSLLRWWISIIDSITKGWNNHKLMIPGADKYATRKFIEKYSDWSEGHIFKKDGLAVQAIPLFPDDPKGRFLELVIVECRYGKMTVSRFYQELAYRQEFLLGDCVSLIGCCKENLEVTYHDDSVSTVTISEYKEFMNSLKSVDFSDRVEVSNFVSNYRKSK
SIRT5 inh: blocks human SIRT5 desuccinylation of peptide; Q9NXA8; Purified SirT5, succinyl-peptide AMC, trypsin-coupled fluorescence; inhibition, % at 15 µM; hit rate 1.1% among 330,000; in the data active means inhibition above about 15%; inconclusive means no clear call, values can overlap the other calls
ERp5 inh: inhibitors of human ERp5; ERp5 insulin aggregation, absorbance 650 nm, 90 min; inhibition, % at 9.99 µM; hit rate 0.05% among 350,000;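 active means mean replicate inhibition above about 25%, with every replicate also reaching it, limit read from the data, passing the limit was not always enough; inconclusive means only one of those two criteria met; inactive means neither criterion met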
DENV2 CPE rescue: DENV2-induced cell death inhibition; DENV2-infected cells, cytopathic effect rescue, plate reader; CPE inhibition, % at 9.99 µM; hit rate 1.7% among 350,000; in the data active means CPE inhibition above about 20%, passing the limit was not always enough; inconclusive means no clear call, values can overlap the other calls; tested in BHK-21 cells;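 further: 0% = median of neutral control wells and 100% = median of positive control wells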
PDI inh: blocks human protein disulfide isomerase activity; PDI insulin aggregation turbidity, A650, 90 min; inhibition, % at 10 µM; P07237; hit rate 0.052% among 350,000;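 active means mean inhibition across replicates of 30% or more, whatever share of single replicates reach that level; inconclusive means mean inhibition below 30% while every single replicate reaches 30%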
* hit, by the source's call; ? = inconclusive; . = no result given; ! = repeats disagree.

SMILES	Rtt109 Vps75	SIRT5 inh	ERp5 inh	DENV2 CPE rescue	PDI inh
O=C(CCCN1C(=O)/C(=C/c2ccco2)SC1=S)Nc1cccc(C(=O)O)c1	22	42*	0	1	2
O=C(C[C@H]1C=C[C@H](NC(=O)Nc2cc(F)ccc2F)[C@H](CO)O1)NCc1ccccn1	.	0	-6	?	.
C[C@H](CO)N1C[C@H](C)[C@H](CN(C)Cc2cccc(F)c2)Oc2ncc(C#C[C@@H](C)O)cc2C1=O	.	24*	-5	18	.
CO[C@H]1CN(C)C(=O)c2ccc(NC(=O)NC(C)C)cc2OC[C@H](C)N(CCC(F)(F)F)C[C@H]1C	.	5	-3	55*	.
COc1cccc(NC(=O)N2CC(=O)N3[C@@H](CO)[C@@H](c4ccc(C#CCC5CCCC5)cc4)[C@@H]3C2)c1	.	17*	-5	1	.
C[C@@H]1CN([C@@H](C)CO)C(=O)c2cccc(NS(=O)(=O)c3cn(C)cn3)c2O[C@@H]1CN(C)C(=O)Nc1ccc2c(c1)OCO2	.	2	0	-3	.
C[C@H]1CN([C@@H](C)CO)C(=O)Cc2cc(NC(=O)Nc3ccc(F)cc3)ccc2O[C@@H]1CN(C)S(=O)(=O)c1ccc(F)cc1	.	4	2	15	.
COc1ccc(S(=O)(=O)N(C)C[C@H]2Oc3c(NS(=O)(=O)c4cccs4)cccc3C(=O)N([C@@H](C)CO)C[C@H]2C)cc1	.	-1	8	9	.
COC(=O)c1ccc(/C=C2/SC(=S)N(CCC(=O)NCCCN3CCOCC3)C2=O)cc1	-2	23*	-3	9	8
CO[C@@H]1CN(C)C(=O)c2ccc(NS(=O)(=O)c3ccccc3)cc2OC[C@H](C)N(C(=O)NC(C)C)C[C@@H]1C	.	2	-2	7	.
O=C(NC1CCCCC1)N1CC(=O)N2[C@H](CO)[C@@H](c3ccc(/C=C/c4ccccc4)cc3)[C@@H]2C1	.	-1	2	-4	.
COc1ccc(C#Cc2ccc3c(c2)[C@]2(C(=O)N3)[C@H](c3ccc(OCCO)cc3)N3[C@H](c4ccccc4)[C@H](c4ccccc4)OC(=O)[C@H]3[C@@H]2C(=O)N2CCc3cc(OC)c(OC)cc3C2)cc1	.	15*	3	6	.
N#C[C@@H]1[C@@H](c2ccccc2C2=CCCCC2)[C@@H](CO)N1C(=O)NC1CCCC1	.	5	2	8	.
C[C@@H]1CN([C@@H](C)CO)C(=O)c2cccc(NC(=O)C3CCCCC3)c2O[C@H]1CN(C)Cc1ccc(C(F)(F)F)cc1	.	6	0	-2	.
CN1c2ccc(-c3ccccc3F)cc2[C@H]2[C@H](CCN2S(=O)(=O)c2ccccc2)[C@H]1CO	.	9	3	-5	.
Cc1noc(C)c1NC(=O)N(C)C[C@@H]1Oc2c(NC(=O)Nc3ccc(C(F)(F)F)cc3)cccc2C(=O)N([C@@H](C)CO)C[C@@H]1C	.	3	4	32*	.
COc1ccc(CN2CCC(C(=O)NC(c3ccc4c(c3)OCO4)c3ccccn3)CC2)cc1 (stereo not given)	.	-2	3	100*	-1
C[C@@H]1CN([C@H](C)CO)C(=O)c2cc(NC(=O)Nc3ccccc3)ccc2O[C@@H]1CN(C)S(=O)(=O)c1ccc(F)cc1	.	3	-5	12	.
CC(=O)OCCNc1cc(Sc2nc3ccccc3[nH]2)c2nonc2c1[N+](=O)[O-]	70*	.	.	.	5
CN(C)CC(=O)N[C@H]1CC[C@H](CCNC(=O)C2CCCC2)O[C@H]1CO	.	5	-7	27*	.
Cc1cccc(NC(=O)NCCN2CCCCC2)c1	1	2	3	-3	-3
C[C@@H](O)C#Cc1ccc2c(c1)O[C@H](CN(C)Cc1ccccc1)[C@@H](C)CN([C@@H](C)CO)S2(=O)=O	.	3	-2	-2	.
C[C@@H]1CN([C@@H](C)CO)C(=O)c2cc(NC(=O)c3ccccc3)ccc2O[C@@H](C)CCCCO[C@@H]1CN(C)C(=O)CCCN(C)C	.	-5	4	-5	.
CC(=O)N(C)C[C@@H]1Oc2ncc(-c3ccccc3C)cc2C(=O)N([C@H](C)CO)C[C@H]1C	.	32*	-6	?	.
COc1ccc(Br)c2oc(SC)cc(=O)c12	2	.	-3	82*	-2
SMILES	Rtt109 Vps75	SIRT5 inh	ERp5 inh	DENV2 CPE rescue	PDI inh
O=C(C[C@H]1CC[C@@H]2[C@H](COC[C@@H](O)CN2Cc2nccs2)O1)NCc1ccc(-c2ccccc2)cc1	.	-1	-5	34*	.
Nc1c(-c2ccccc2)nc2ncccn12	.	0	5	28*	.
CS(=O)(=O)N(CCC#N)Cc1ccco1	7	16*	-5	-2	15
Cc1ccc(-c2nc3ccc(Cl)cn3c2Cc2ccsc2)cc1	.	-4	2	?	.
C[C@@H]1CN([C@@H](C)CO)C(=O)c2cccc(NC(=O)Nc3ccc4c(c3)OCO4)c2O[C@@H]1CN(C)S(=O)(=O)c1ccccc1	.	-3	-23	18	.
CN(C)C(=O)c1cccc(-c2ccc(C3[C@H]4CNC[C@@H]3N4Cc3cc(F)ccc3F)cc2)c1 (stereo not given in full)	.	1	1	82*!	.
COc1cccc(NC(=O)N[C@H]2CC[C@@H](CC(=O)N3CCOCC3)O[C@@H]2CO)c1	.	2	-2	1	.
CC1CCN(C(=O)c2ccc(CNc3c(N4CCCC4)c(=O)c3=O)cc2)CC1	-3	1	1	-6	-4
COCCNC(=O)C[C@H]1CC[C@@H](NC(=O)NC2CCCC2)[C@@H](CO)O1	.	3	0	6	.
O=C(C1CCOCC1)N1CC2(C1)[C@H](c1ccccc1)[C@@H](CO)N2Cc1ccccc1F	.	.	-5	4	.
COc1ccc(CN(C)C[C@H]2OCCCC[C@@H](C)Oc3ccc(N(C)C)cc3C(=O)N([C@@H](C)CO)C[C@H]2C)cc1	.	-2	6	-4	.
O=C(COc1ccccc1)NCC(=O)N/N=C/C=C/c1ccccc1	5	20*	17	-2	1
Oc1c(N=NC(=S)Nc2ccccc2F)c2ccccc2n1Cc1ccccc1	-2	12	3	-1	3
